Test results published in PubChem BioAssay (EPA / NIEHS).
Active and inactive are the calls of the source. The calls were made as follows: active = hit-call score of the fitted dose curve at least 0.9, where 1 is the maximum; inactive = score below 0.9.

Experiment: CCTE_Shafer_MEA_dev_firing_rate_mean: CCTE's Neural Network Formation Assay for Mean Firing Rate, Shafer Lab (AID 2284031);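 as to AC50: curve fitted for loss of firing so AC50 reflects decreased mean firing rate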
Experimental: CCTE_Shafer_MEA_dev assay is conducted using Axion Biosystems 48 well microelectrode array (MEA) plates and Maestro recording system. Each well of the MEA plate contains a grid of 16 microelectrodes embedded in the culture surface. Electrically active cells, such as neurons, can be cultured over the electrodes, and electrical activity in these cells can be recorded extracellularly. The spontaneous firing of neurons is captured from each electrode on a microsecond timescale providing both temporally and spatially precise data. […] The CCTE_Shafer_MEA_dev assay uses primary cultures of rat cortical neurons. Recordings are made on days post-plating 5, 7, 9 and 12. As these cultures mature over time, neural networks develop functional activity and form cohesive networks in which electrical activity can be highly coordinated. CCTE_Shafer_MEA_dev_firing_rate_mean is 1 of 19 assay components of the CCTE_Shafer_MEA_dev assay. It measures the frequency of spikes (action potential firings) as the total number of spikes divided by the length of the recording in a microelectrode array (MEA) using Axion Biosystems Maestro 768 channel amplifier with the AxIS adaptive spike detector. The firing rate is averaged across the active electrodes to report a well-mean value. To collapse across multiple recordings made on days post-plating 5, 7, 9 and 12, the trapezoidal area-under-the-curve of the component is calculated.Data from the assay component CCTE_Shafer_MEA_dev_firing_rate_mean was analyzed into 1 assay endpoint. This assay endpoint, CCTE_Shafer_MEA_dev_firing_rate_mean, was analyzed in the negative analysis fitting direction relative to DMSO as the negative control and baseline of activity. Using a type of functional reporter, gain or loss-of-signal activity can be used to understand electrical activity.
On the day prior to culture, each well was coated thoroughly with 150 uL of 0.05% polyethyleneimine (PEI, Sigma Cat P3143) in 50 mM HEPES (Sigma Cat H7523) at a pH of 8. The plate was incubated at 37C for one hour. PEI was rinsed out with 500 uL of sterile water three times. Plates were stored at 4C until the day of culture. This culture was plated at a seeding density of 1.5 x 10^5 cells/well on a 48-well MEA plate, prepared as described above. Cells were administered via a 25 uL media/laminin ([…]; Sigma Cat L2020-1MG) drop directly onto the microelectrode array, as adding the cells with the laminin results in better attachment than pre-coating with laminin. After 2 hours, an additional 475 uL of cortical media was added and the cells returned to the incubator. Exposure starts at day 0 of plating and is continued over twelve days of network development until the experiment is terminated. Cells are fed with fresh medium on DIV 5 and 9, following the recordings on those days. The entire volume of media in the well is exchanged and any vehicle or compound treatment is renewed. Complete details are found in OP-NHEERL/ISTD/SBB/TJS/2015-03-r0 (available on request, email shafer.tim@epa.gov). Measurement of the electrical activity is non-invasive, and recordings can be made from the same plate over multiple different days of the culture. In cortical neurons, this allows for the measurement of extracellular action potentials over the period during which networks form in the MEA plate.

outcome, inactive:
FC(F)=C(F)C(F)(F)C(F)(F)C(F)(F)C(F)F
O=C(F)C(F)(F)C(F)(F)C(F)(F)C(=O)F
O=C(CC(=O)C(F)(F)C(F)(F)C(F)(F)F)c1cccs1
O=C(O)C(F)(F)OC(F)(F)C(F)(F)OC(F)(F)C(F)(F)OC(F)(F)C(F)(F)C(F)(F)C(F)(F)F
COC(=O)C(F)(F)C(F)(F)C(F)(F)C(F)(F)C(F)(F)F
O=C(O)CCC(F)(F)C(F)(F)C(F)(F)C(F)(F)C(F)(F)F
O=CC(F)(F)C(F)(F)C(F)(F)F
O=C(C=C(O)C(F)(F)F)C(F)(F)F
CC(=O)Nc1ccc(O)cc1
FCOC(C(F)(F)F)C(F)(F)F
CN(C)CCOC(c1ccccc1)c1ccccc1
CN(CCO)S(=O)(=O)C(F)(F)C(F)(F)C(F)(F)C(F)(F)C(F)(F)C(F)(F)C(F)(F)C(F)(F)F
NC(C(F)(F)F)C(F)(F)F
O=P(O)(O)CCC(F)(F)C(F)(F)C(F)(F)C(F)(F)C(F)(F)C(F)(F)C(F)(F)C(F)(F)F
COC(=O)C(F)(F)C(F)(F)C(F)(F)F
O=C(OC(=O)C(F)(F)C(F)(F)F)C(F)(F)C(F)(F)F
O=C1NS(=O)(=O)c2ccccc21
O=P(O)(O)CCC(F)(F)C(F)(F)C(F)(F)C(F)(F)C(F)(F)C(F)(F)F
C=CC(F)(F)C(F)(F)C(F)(F)C(F)(F)F
O=CC(F)(F)C(F)(F)C(F)(F)C(F)F
OCC(F)(F)C(F)(F)C(F)(F)C(F)(F)C(F)(F)C(F)(F)C(F)(F)C(F)(F)C(F)(F)C(F)(F)C(F)(F)F
O=C(F)C(F)(F)C(F)(F)C(F)(F)C(F)F

AC50, active:
CC(C)c1c(C(=O)Nc2ccccc2)c(-c2ccccc2)c(-c2ccc(F)cc2)n1CC[C@@H](O)C[C@@H](O)CC(=O)O 13 nM
Nc1ccn([C@@H]2O[C@H](CO)[C@@H](O)C2O)c(=O)n1 (stereo partly specified) 471 nM
CN(Cc1cnc2nc(N)nc(N)c2n1)c1ccc(C(=O)N[C@@H](CCC(=O)O)C(=O)O)cc1 123 nM
O=C(CCCN1CCC(O)(c2ccc(Cl)cc2)CC1)c1ccc(F)cc1 390 nM
